Results on 13 compounds are retold here after PubChem BioAssay (NCATS).

“And” between values parts separate entries of the source, which are not always exact repeats. Identical values can stand only once.

Assay [1] can be described thus: qHTS profiling of the MIPE4 collection as inhibitors of Plasmodium falciparum (3D7) proliferation (AID 743344).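 Also: scaled between DMSO vehicle wells and 0.29 µM artemisinin as full inhibition.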 The settings on record: P. falciparum 3D7 in erythrocytes, SYBR Green DNA fluorescence, 72 h; at 28.5 µM unless noted. A digest of the protocol: (§1)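 Parasite DNA was quantified by SYBR Green I fluorescence (ex 485, em 535 nm) after overnight lysis in saponin/Triton buffer at room temperature. Cultures at 0.3% parasitemia and 2.5% hematocrit were first exposed to compound for 72 h at 37 C; signals were normalised to artemisinin (0.29 uM) and vehicle wells.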
A general note: In qHTS, concentration-response curves come from the screen itself.

A short description of assay [2]: qHTS profiling of the MIPE4 collection as inhibitors of Plasmodium falciparum (DD2) proliferation (AID 743345). To be noted: P. falciparum Dd2 in erythrocytes, SYBR Green DNA, 72 h; at 28.5 µM unless noted. The method in brief:
as §1

Assay [3] is described as follows: qHTS profiling of the MIPE4 collection as inhibitors of Plasmodium falciparum (DD2) proliferation (Rep 2) (AID 743346). To be noted: P. falciparum Dd2 in erythrocytes, SYBR Green DNA, 72 h; at 28.5 µM unless noted. The method in brief:
as §1

Assay [4] is described as follows: qHTS profiling of the MIPE4 collection as inhibitors of Plasmodium falciparum (HB3) proliferation (AID 743347).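 Also: plate controls were DMSO vehicle wells for no effect and artemisinin wells for full effect.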 The settings on record: P. falciparum HB3 in erythrocytes, SYBR Green DNA, 72 h; at 28.5 µM unless noted. A digest of the protocol: as §1
Assay [5] can be described thus: High-throughput drug toxicity screening in the BPDCN cell line Gen2.2 (AID 1224824).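 Also: cells exposed to compounds for 48 h before reading.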 To be noted: Gen2.2 BPDCN cells; at 45.8 µM (top of the series) unless noted. The method in brief:
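Seed 500 exponentially growing Gen2.2 cells/well; add compounds by pin tool; incubate 48 h, 37 °C, 5% CO2; add CellTiter-Glo, 15 min RT; read luminescence. % activity vs DMSO (100%) and bortezomib (0%).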

A short description of assay [6]: High-throughput drug toxicity screening in the BPDCN cell line Cal-1 (AID 1224825). The settings on record: Cal-1 BPDCN cell viability, qHTS; at 45.8 µM (top of the series) unless noted. A digest of the protocol: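 Viability of the BPDCN line Cal-1 is measured as ATP-based luminescence (CellTiter-Glo) following 48 h incubation with compounds. Percent activity uses DMSO-treated wells as 100% and 9.2 uM bortezomib as 0%.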

Regarding `Cc1nc(N)ncc1-c1nc(N2CCOCC2)c2sc(C(C)(C)O)cc2n1`, the parasite growth, % of DMSO control in assay [1] is 5.28%. The compound also yielded a parasite growth remaining, % of DMSO control (lower = more inhibition) in assay [2] of 8.49%. In addition, the parasite growth, % of control (lower = inhibition) in assay [3] came to 7.48%. Moreover, the growth, % of control in assay [4] came out at 1.99%. Also, the cell viability, % of control (lower = more cytotoxic) in assay [5] amounted to 38.1%. In addition, the viability (% of control) in assay [6] amounted to 14%.
`COc1c(N2C[C@@H]3CCCN[C@H]3C2)c(F)cc2c(=O)c(C(=O)O)cn(C3CC3)c12`: in assay [1], the parasite growth, % of DMSO control was 53.9% and 70.8%. Moreover, the parasite growth remaining, % of DMSO control (lower = more inhibition) in assay [2] was found to be 76.4%. Further, the parasite growth, % of control (lower = inhibition) in assay [3] is 31.4% and 104%. The cell viability, % of control (lower = more cytotoxic) in assay [5] was determined as 73.3%. In addition, the viability (% of control) in assay [6] was 71.9%.
Take `CC[C@H](CO)Nc1nc(NCc2ccccc2)c2ncn(C(C)C)c2n1`: the parasite growth, % of DMSO control in assay [1] was determined as 20%. For the same compound, the cell viability, % of control (lower = more cytotoxic) in assay [5] was 11.9%. For the same compound, the viability (% of control) in assay [6] turned out to be 29.5%.
`COC(=O)C1=C(C)NC(C)=C(C(=O)OCCN2CCN(C(c3ccccc3)c3ccccc3)CC2)C1c1cccc([N+](=O)[O-])c1` (centres undefined) registered a parasite growth, % of DMSO control in assay [1] of 19.8%. Further, in assay [2], the parasite growth remaining, % of DMSO control (lower = more inhibition) was found to be 45.6%. In addition, the parasite growth, % of control (lower = inhibition) in assay [3] came out at 43.1%. For the same compound, the cell viability, % of control (lower = more cytotoxic) in assay [5] was 126%. The viability (% of control) in assay [6] was 108%.
In assay [1], `CNC(=O)CN1CCC(Oc2cc3c(Nc4cccc(Cl)c4F)ncnc3cc2OC)CC1` displayed a parasite growth, % of DMSO control of 11.2%. This compound also came in with a parasite growth remaining, % of DMSO control (lower = more inhibition) in assay [2] of 41.4%. In addition, the parasite growth, % of control (lower = inhibition) in assay [3] came to 16%. This compound also registered a growth, % of control in assay [4] of 5.64%. Moreover, the cell viability, % of control (lower = more cytotoxic) in assay [5] amounted to 50.7%. Further, the viability (% of control) in assay [6] was 7.61%.
In turn, `Nc1ccn([C@@H]2O[C@H](CO)[C@H](O)C2(F)F)c(=O)n1` yielded a parasite growth, % of DMSO control in assay [1] of 19.5%. This compound came in with a parasite growth remaining, % of DMSO control (lower = more inhibition) in assay [2] of 10.3%. The parasite growth, % of control (lower = inhibition) in assay [3] was 8.03%. In addition, the cell viability, % of control (lower = more cytotoxic) in assay [5] worked out at 144%. The viability (% of control) in assay [6] worked out at 11.1%.
For `Cc1cc(CN2CCN(c3c(Br)cnc4nc(-c5ccc(N6CCN(C)CC6)cc5)[nH]c34)CC2)no1` the same measures were 15.7%, 6.44%, 25.8%, 3.72% and 2.79%.
The compound `CC(C)c1cc(C(=O)N2Cc3ccc(CN4CCN(C)CC4)cc3C2)c(O)cc1O` registered a parasite growth, % of DMSO control in assay [1] of 5.55%. The compound also had a parasite growth remaining, % of DMSO control (lower = more inhibition) in assay [2] of 7.69%. Also, the parasite growth, % of control (lower = inhibition) in assay [3] worked out at 9.28%. Moreover, the growth, % of control in assay [4] was determined as 2.52%. Moreover, in assay [5], the cell viability, % of control (lower = more cytotoxic) turned out to be 29.3%. Moreover, the viability (% of control) in assay [6] is 15%.
Regarding `Cc1coc2c1C(=O)C(=O)c1c-2ccc2c1CCCC2(C)C`, the parasite growth, % of DMSO control in assay [1] was found to be 5.71%. In assay [2], this compound registered a parasite growth remaining, % of DMSO control (lower = more inhibition) of 9.98%. Further, in assay [3], the parasite growth, % of control (lower = inhibition) turned out to be 26.2%. This compound also registered a growth, % of control in assay [4] of 4.66%. In addition, the cell viability, % of control (lower = more cytotoxic) in assay [5] worked out at 93.2%. In addition, the viability (% of control) in assay [6] turned out to be 83.1%.
For the compound `CC(C)(C)NC(=O)[C@H]1CN(Cc2cccnc2)CCN1C[C@@H](O)C[C@@H](Cc1ccccc1)C(=O)N[C@H]1c2ccccc2C[C@H]1O`, the parasite growth, % of DMSO control in assay [1] came out at 19.6%. The parasite growth remaining, % of DMSO control (lower = more inhibition) in assay [2] was 42.6%. Besides, the parasite growth, % of control (lower = inhibition) in assay [3] is 27.8%. Besides, the cell viability, % of control (lower = more cytotoxic) in assay [5] came to 129%. Besides, in assay [6], the viability (% of control) is 85.6%.
As to `COc1ccc(-c2cc3c(C)nc(N)nc3n(C3CCC(OCCO)CC3)c2=O)cn1` (centres undefined), the parasite growth, % of DMSO control in assay [1] amounted to 5.2%. Moreover, the parasite growth remaining, % of DMSO control (lower = more inhibition) in assay [2] is 7.58%. Besides, the parasite growth, % of control (lower = inhibition) in assay [3] is 7.09%. Moreover, the growth, % of control in assay [4] was determined as 3.04%. The cell viability, % of control (lower = more cytotoxic) in assay [5] was found to be 9.04%. Moreover, the viability (% of control) in assay [6] is 3.91%.
`Nc1ncnc2c1c(-c1cnc3[nH]ccc3c1)nn2C1CCCC1` came in with a parasite growth, % of DMSO control in assay [1] of 6.52%. Besides, in assay [2], the parasite growth remaining, % of DMSO control (lower = more inhibition) is 8.6%. Further, in assay [3], the parasite growth, % of control (lower = inhibition) is 8.28%. In addition, in assay [4], the growth, % of control was found to be 2.85%. Besides, the cell viability, % of control (lower = more cytotoxic) in assay [5] is 7.53%. Moreover, in assay [6], the viability (% of control) turned out to be 3.58%.
As to `O=C(Nc1ncc(-c2cc(C(F)F)nn2-c2c(Cl)cccc2Cl)s1)C1CC1`, in assay [1], the parasite growth, % of DMSO control is 10.3%. Also, the parasite growth remaining, % of DMSO control (lower = more inhibition) in assay [2] was found to be 26.5%. Besides, in assay [3], the parasite growth, % of control (lower = inhibition) turned out to be 31.4%. Moreover, in assay [5], the cell viability, % of control (lower = more cytotoxic) was 23.6%. Further, in assay [6], the viability (% of control) came out at 9.09%.
